This is an account of results in PubChem BioAssay (Tox21).

The structures appear in SMILES notation. Results filed as inconclusive are left out. A number with no mark means an inactive call. The source made the active and inactive calls. Calls come from the whole dose curve.
% is set by controls: 0 for no effect and ±100 for the full control effect.

The test deals with Peroxisome proliferator-activated receptor gamma (Homo sapiens) (UniProt P37231). Kind of test: qHTS assay to identify small molecule antagonists of the peroxisome proliferator-activated receptor gamma (PPARg) signaling pathway (AID 743191). Note: nearly all actives have a fitted effect of over 30% in size. The note with it: HEK293H PPARg-UAS-bla, beta-lactamase ratio, antagonist, 17 h; series mostly up to 62.6 µM. From the text: U.S. Tox21 Program National Center for Advancing Translational Sciences [NCATS] NIH Chemical Genomics Center [NCGC] U.S. Environmental Protection Agency [EPA] National Institutes of Environmental Health Sciences [NIEHS] National Toxicology Program [NTP] U.S. Food and Drug Administration [FDA] Tox21 Assay Overview: The peroxisome proliferator-activated receptors (PPARs) are lipid-activated transcription factors of the nuclear receptor superfamily with three distinct subtypes namely PPAR alpha, PPAR delta (also called PPAR beta) and PPAR gamma (PPARg). All these subtypes heterodimerize with Retinoid X receptor (RXR) and these heterodimers regulate transcription of various genes. PPAR-gamma receptor (glitazone receptor) is involved in the regulation of glucose and lipid metabolism. To identify the compounds that inhibit PPAR-gamma signaling, GeneBLAzer PPAR gamma UAS-bla HEK293H cell line (Invitrogen, Carlsbad, CA, USA) containing a beta-lactamase reporter gene under control of an Upstream Activator Sequence (UAS) was used to screen the Tox21 compound library.
Sequence of Peroxisome proliferator-activated receptor gamma (Homo sapiens) (P37231 whole entry, looked up): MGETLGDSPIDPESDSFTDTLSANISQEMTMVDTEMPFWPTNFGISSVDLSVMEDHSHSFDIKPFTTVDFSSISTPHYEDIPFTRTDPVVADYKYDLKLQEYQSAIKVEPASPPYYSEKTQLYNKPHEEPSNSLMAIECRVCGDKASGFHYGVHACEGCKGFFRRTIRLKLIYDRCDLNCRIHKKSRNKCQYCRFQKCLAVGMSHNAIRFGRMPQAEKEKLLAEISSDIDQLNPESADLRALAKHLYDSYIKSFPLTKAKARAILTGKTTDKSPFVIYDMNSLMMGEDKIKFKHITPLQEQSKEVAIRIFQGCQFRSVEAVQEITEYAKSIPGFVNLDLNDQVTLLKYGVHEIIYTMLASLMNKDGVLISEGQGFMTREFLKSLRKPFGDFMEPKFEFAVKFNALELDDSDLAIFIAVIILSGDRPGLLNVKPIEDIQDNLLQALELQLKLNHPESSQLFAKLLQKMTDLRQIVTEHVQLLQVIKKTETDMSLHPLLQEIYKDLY
Tox21 Assay Protocol Summary: PPARg-bla cells were dispensed at 3000 cells/6uL/well in 1536-well black wall/clear bottom plates using a Multidrop Combi (Thermo Fisher Scientific, Waltham, MA) dispenser. After the assay plates were incubated at 37C and 5% CO2 for 5 h, 23 nL of compounds dissolved in DMSO, positive controls or DMSO only was transferred to the assay plate by a Pintool station (Kalypsys, San Diego, CA). The assay plates were incubated at 37C for 17 h. After 1 uL of LiveBLAzerTM B/G FRET substrate was added using a Bioraptr Flying Reagent Dispenser (FRD) workstation (Beckman Coulter, Indianapolis, IN, USA), the plates were incubated at room temperature for 1 h, and fluorescence intensity was measured by an Envision plate reader (PerkinElmer, Shelton, CT).
For orientation: qHTS replaces the single test concentration by a dilution series.
In the case of `CC/C=C\CCCCCCCCCCOC(C)=O`, the outcome was inactive.
As to `CCCCCCC(O)CO` (stereo not given), the outcome was inactive.
On the same count and under the same terms, as for `COc1ccc2cc(CCC(C)=O)ccc2c1`, the entry is “inactive”; as for `CCOC(=O)[C@H](CCc1ccccc1)N[C@H]1CS[C@H](c2cccs2)CN(CC(=O)O)C1=O`, “inactive”; as for `Cc1ccc(Br)cc1`, “inactive”.
On the same count and under the same terms, for `CCCC(=O)CC` the value was “inactive”; for `Cc1ccc(S(=O)(=O)NC(=O)NN2CC3CCCC3C2)cc1` (stereo not given), “inactive”; for `O=Cc1ccccc1S(=O)(=O)O`, “inactive”.
For `N=C(N)N1CCc2ccccc2C1`, the ratio activity, negative = inhibition was -11.9% [at 5.95 µM].
Regarding `COc1cc(C(=O)NC2CCCNC2)cc(OC)c1OC` (stereo not given), the outcome was inactive.
The same measure, in the same setting: for `CSC(=O)c1cccc2nnsc12` the value was “inactive”.
Still for that read-out and setting: as for `CC(C)C(C)C`, the entry is “inactive”; as for `CCCCCCCCCCCCCCCC(=O)OC`, “inactive”.
On to `CC(C)OCCO`, for which the result was inactive.
Consider `CCCC(=O)OC`, for which the outcome was inactive.
`CCOC(=O)CC(C(C)=O)C(C)=O`: the result was inactive.
Still for that read-out and setting: for `O=C(O)CCC(=O)Nc1ccc(S(=O)(=O)Nc2nccs2)cc1` the value was “inactive”; for `CC1=C(O)C(=O)CO1`, “inactive”; for `CCOC(=O)CC`, “inactive”.
As for `CCc1ccc(CC)cc1`, the outcome was inactive.
In the case of `CCN1CCN(C(=O)N[C@@H](C(=O)N[C@@H]2C(=O)N3C(C(=O)O)=C(CSc4nnnn4C)CS[C@H]23)c2ccc(O)cc2)C(=O)C1=O`, the result was inactive.
The same measure, in the same setting: for `BrCCOc1ccccc1` the value was “inactive”; for `Cc1cc(O)c(Cl)cc1C`, “inactive”; for `O=C(O)COc1ccc2ccccc2c1`, “inactive”.
Still for that read-out and setting: for `COC(=O)c1ccccc1Cl` the value was “inactive”.
Turning to `CC/C=C\CCOC(=O)c1ccccc1`, the outcome was inactive.
The same measure, in the same setting: for `COc1ccccc1N1CCN(CC(O)COc2cc(OC)c(OC)c(OC)c2)CC1` (stereo not given) the value was “inactive”; for `COc1cc(S(N)(=O)=O)cc(C(=O)O)c1OC`, “inactive”; for `CC[C@@]1(c2ccccc2)NC(=O)N(C)C1=O`, “inactive”.
The same measure, in the same setting: for `CC(=O)SCC(CC(=O)c1ccc(C)cc1)C(=O)O` (stereo not given) the value was “inactive”; for `CC(=O)c1c(C)cc(C(C)(C)C)cc1C`, “inactive”.
Same read-out and setting: for `CCNC(=O)C(C)OC(=O)Nc1ccccc1` (stereo not given) the value was “inactive”; for `NC(=O)CC[C@@H](N)C(=O)O`, “inactive”; for `CCCCC(O)/C=C(C)/C=C/C=C/C(=O)N1CCCC1=O` (stereo not given), “inactive”.
`NNC(=O)CCCCC(=O)NN`: the outcome was inactive.
Same read-out and setting: as for `C/C=C(\C)C=O`, the entry is “inactive”; as for `COC(=O)N/N=C/c1c[n+]([O-])c2ccccc2[n+]1[O-]`, “inactive”.
`C=CCON/C(CCC)=C1\C(=O)CC(C)(C)C(C(=O)OC)=C1O`: the outcome was inactive.
Turning to `C[n+]1ccccc1/C=N/O`, the result was inactive.
As to `O=C1c2ccccc2C(=O)N1CO`, the outcome was inactive.
